KDM5B inhibitor – Primary screen for KDM5B Histone Demethylases FDH-coupled qHTS | Lysine-specific demethylase 5B (Homo sapiens), Q9UGL1 | KDM5B demethylase, FDH-coupled NADH fluorescence (FDH is formaldehyde dehydrogenase) | Potency, µM (top dose mostly 57.7 µM), most hits filed as inhibitors | hit rate 2.6% among 220,000 | AID 1347165, 2019; active means well fitted inhibition curve with a large enough effect; further: 0% is about no effect; nearly all actives have a fitted effect of over 70% in size
Target sequence (Q9UGL1 whole entry, looked up): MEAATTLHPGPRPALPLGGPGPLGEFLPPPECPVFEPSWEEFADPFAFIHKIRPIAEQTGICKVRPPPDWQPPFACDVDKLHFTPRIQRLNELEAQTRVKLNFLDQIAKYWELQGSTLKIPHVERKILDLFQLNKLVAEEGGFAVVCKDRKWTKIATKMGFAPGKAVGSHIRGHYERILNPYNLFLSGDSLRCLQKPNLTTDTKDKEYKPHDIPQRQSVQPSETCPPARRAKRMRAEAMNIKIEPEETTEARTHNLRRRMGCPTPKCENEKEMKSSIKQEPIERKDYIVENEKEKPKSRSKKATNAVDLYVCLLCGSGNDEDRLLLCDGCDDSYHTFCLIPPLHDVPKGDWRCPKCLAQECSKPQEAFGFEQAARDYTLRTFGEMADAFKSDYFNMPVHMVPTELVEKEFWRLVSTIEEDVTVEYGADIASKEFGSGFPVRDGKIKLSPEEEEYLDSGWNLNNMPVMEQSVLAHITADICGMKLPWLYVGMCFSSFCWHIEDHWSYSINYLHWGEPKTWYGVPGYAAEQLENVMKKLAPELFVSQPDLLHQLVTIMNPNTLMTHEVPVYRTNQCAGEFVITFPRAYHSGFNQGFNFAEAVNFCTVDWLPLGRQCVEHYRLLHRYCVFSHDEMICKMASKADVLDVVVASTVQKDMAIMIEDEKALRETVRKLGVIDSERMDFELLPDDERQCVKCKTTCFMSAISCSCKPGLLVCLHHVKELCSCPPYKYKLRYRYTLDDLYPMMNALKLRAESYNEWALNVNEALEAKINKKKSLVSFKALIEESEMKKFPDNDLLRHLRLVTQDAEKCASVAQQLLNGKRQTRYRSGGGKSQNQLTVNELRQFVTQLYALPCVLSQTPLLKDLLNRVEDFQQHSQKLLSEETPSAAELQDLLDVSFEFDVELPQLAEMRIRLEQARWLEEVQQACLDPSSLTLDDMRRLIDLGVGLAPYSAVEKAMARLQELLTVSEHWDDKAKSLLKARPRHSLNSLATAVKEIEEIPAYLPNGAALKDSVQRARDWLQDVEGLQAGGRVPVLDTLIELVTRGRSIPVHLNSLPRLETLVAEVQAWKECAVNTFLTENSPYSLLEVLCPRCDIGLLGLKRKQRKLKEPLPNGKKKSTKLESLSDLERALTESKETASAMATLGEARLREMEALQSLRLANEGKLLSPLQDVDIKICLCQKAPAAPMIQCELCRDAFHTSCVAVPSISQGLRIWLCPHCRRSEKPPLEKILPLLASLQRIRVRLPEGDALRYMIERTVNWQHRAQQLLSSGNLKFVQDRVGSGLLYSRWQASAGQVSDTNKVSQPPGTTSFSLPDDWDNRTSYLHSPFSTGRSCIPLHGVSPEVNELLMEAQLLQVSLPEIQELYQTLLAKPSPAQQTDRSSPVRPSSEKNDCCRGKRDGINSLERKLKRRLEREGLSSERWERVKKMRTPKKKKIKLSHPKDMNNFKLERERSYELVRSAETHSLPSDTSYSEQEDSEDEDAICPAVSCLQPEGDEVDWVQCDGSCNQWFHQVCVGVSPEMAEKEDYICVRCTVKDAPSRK
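Inhibition is measured as reduced NADH fluorescence generation from FDH coupling to formaldehyde release. Truncated KDM5BΔAP at 200 nM final acts on H3K4me3 peptide (12.5 µM in substrate mix) in pH 7.5 HEPES buffer with Tween-20, 30 min, room temperature.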
The depositor's hits bear a star; i = inactive; ! = not active in a repeat. Shown is part of a subset that was picked to be rich in hits. Potency means the concentration at half of the fitted maximal effect.

SMILES	KDM5B inhibitor
CCOC(=O)c1ccc(NC(=S)NCCNC(C)=O)cc1	i
N#Cc1ccc(CN2CCC(N3Cc4ccccc4C3=O)CC2)cc1	i
Cc1cccc(N2CCN(S(=O)(=O)c3c(C)nc4scc(C)n4c3=O)CC2)c1C	i
CCc1nnc2sc(-c3ccc(C)c(NC(=O)c4ccc(Br)o4)c3)nn12	i
CC1Cc2cc(C(=O)c3cc4cc(Cl)ccc4o3)ccc2N1S(C)(=O)=O (stereo not drawn)	i
Cc1ccc(C2(O)CCN(c3cc(C(F)(F)F)ccn3)CC2)nc1	25.1µM*
CCC1CCC(NC(=O)c2ccncc2)CC1 (stereo not drawn)	i
CCc1ccc(CN2CCCC(CNC(=O)c3cccc(OC)c3OC)C2)o1 (stereo not drawn)	i
Cc1ccc(C)c(-c2cc3c(=O)n(CCNC(=O)c4ccc(C#N)cc4)ccn3n2)c1	i
O=C(c1ccc2c(c1)OCO2)N1CCc2nn(Cc3ccccc3)c(=O)n2CC1	i
COc1ccc(-c2nc(CSC(C)C(=O)Nc3cc(C)ccc3C)co2)cc1 (stereo not drawn)	i
O=C(NCCO)c1ccc(-c2ncc3cnc(C4=CCOCC4)cn23)cc1	31.6µM*
CCNC(=O)NC(=O)CN1CCCCCCC1	i
COCCOc1ccc(C(=O)N[C@@H]2CN(C(=O)Nc3ccc(F)cc3)CCC[C@H]2O)cc1	i
O=C(CN1C(=O)COc2ccc(C(=O)COc3ccc(F)cc3)cc21)NCCc1ccccc1	i
Cc1cc(C)n(-c2nc3ccccc3nc2Nc2ccc(Cl)cc2)n1	i
CCOc1ccc(CN(C(=O)c2cc(=O)c3ccc(C)c(C)c3o2)C2CCS(=O)(=O)C2)cc1 (stereo not drawn)	i
CN1[C@@H](CCC(=O)N2CCN(c3ccccn3)CC2)CNC(=O)[C@@H]2[C@H]1CCN2Cc1ccc(O)cc1	31.6µM*
CCc1cc(CC)n(-c2nc3c(c(=O)n(CC)c(=O)n3C)n2Cc2ccc(OC)cc2)n1	i
C=CCOC(=O)COc1cc(C)cc2oc(=O)cc(-c3ccccc3)c12	i
O=C(O)COc1ccc(-c2nccc3c2C(=O)N(Cc2c[nH]c4ccccc24)CC(CNC(=O)Cc2ccc(Cl)cc2)O3)cc1 (stereo not drawn)	i
CC(C)N(Cc1ccccc1)C(=O)COC(=O)c1ccc(F)cc1F	i
CCS(=O)(=O)N1CCC(Cc2nc(-c3cccnc3)n[nH]2)C1 (stereo not drawn)	i
COc1ccccc1N1CCCc2ncc(C(=O)Nc3ccccc3C)cc21	i
COc1cccc(Nc2cccc(CN3CCC(C)(NC(C)=O)C3)c2)c1 (stereo not drawn)	i
SMILES	KDM5B inhibitor
CNC(=O)[C@@H]1CN(C(=O)CCn2cccn2)C[C@H]1COC	i
Cc1cc(C)cc(NC(=O)Cn2ccn(-c3ccc(F)c(F)c3)c(=O)c2=O)c1	i
Fc1ccc(-c2ccnc3ncnn23)cc1	28.2µM*
Cc1noc2c(-c3cn[nH]c3)cc(-c3ccc(F)cc3)nc12	i
COc1ccc(-c2csc(/C(C#N)=C\c3ccccc3C(F)(F)F)n2)cc1	i
Cc1ccc(Nc2nc(CSc3nnnn3C3CC3)cs2)cc1C	i
COCCN1CC2(CCC1=O)CCN(C(=O)c1c(C)cccc1C)CC2	i
CCN(C(=O)c1cc(-c2ccccc2)c(N2CCOCC2)s1)C1CCS(=O)(=O)C1 (stereo not drawn)	i
CN(C)CCCN(Cc1cccs1)C(=S)NCc1ccccc1	i
COc1ccc(-c2c(C)oc3cc(OCC(=O)Nc4ccccc4OC)ccc3c2=O)cc1	i
CN(C)CCNC(=O)c1nc2nc(-c3ccccc3)c(-c3cccc(Cl)c3)cc2n1C	i
O=C(Cn1cc(/C=C2\NC(=O)N(Cc3ccccc3Cl)C2=O)c2ccccc21)N1CCOCC1	i
COc1ccc2c(c1)CCN=C2C[C@H]1CN(C(=O)c2ccccc2)CC[C@H]1CC(=O)O	28.2µM*
O=C(c1nnn2c1COC(c1ccccc1)C2)N1CCN(C(=O)c2cccc3[nH]ccc23)CC1 (stereo not drawn)	28.2µM*
Cc1noc(-c2ccc3c(c2)OCO3)c1C(=O)NCc1cc(F)cc(F)c1	28.2µM*
Cc1noc(C)c1-c1cc2cc(C(C)C)oc2c(NCc2cccnc2)n1	i
COc1ccccc1-c1nnc(C2CCN(C(=O)c3ccccc3C)CC2)o1	i
COCc1ncc(C)n1CCNC(=O)c1cc(-c2ccc(C)c(C)c2)n[nH]1	i
COc1ccc(-c2cc(NC(=O)c3ccc(S(=O)(=O)NCC4CCCO4)cc3)ccc2OC)cc1 (stereo not drawn)	i
Cc1ccc(C)c(CN2CCc3nc(N(C)Cc4cccnc4)[nH]c(=O)c3CC2)c1	i
Cc1ccc(CN2CCC(CNc3nccc(-c4ccccn4)n3)CC2)o1	28.2µM*
Cc1nc2ccccn2c(=O)c1Cc1nnc(SCC(=O)Nc2ccccc2)n1C	i
CN1CC(=O)N(C2CCCNC2)Cc2c(NCCc3cccc(F)c3)ncnc21 (stereo not drawn)	i
c1ccc(-c2noc(-c3cncnc3NCc3ccco3)n2)cc1	i
O=C(O)C(c1c[nH]c2cc(F)ccc12)N1CCN(c2cccc(Cl)c2)CC1 (stereo not drawn)	i
COc1ccc(C(=O)N2CCN(c3cc(-c4ccc(F)cc4)[nH]n3)CC2)cc1	i
O=C(Nc1ccc(Cl)nc1)c1ccc2ccnn2c1	31.6µM*
CCOC(=O)c1sc(CC(=O)Nc2ccc(C)cc2)nc1C	i
O=C(C1CC1)N1CCC(n2cc(-c3nc(-c4ccccc4)no3)nn2)CC1	i
